Laboratory results: PubChem BioAssay (Tox21)
Inconclusive results are not listed. Activity calls are given as the source filed them. Unless noted, calls come from the whole dose curve; as a rule, active = well fitted curve in the direction sought with a large enough effect in the repeat runs; inconclusive = weak or mixed curves; inactive = no such curve, though single readings can be large; an effect the other way counts as inactive or inconclusive.

Columns and labels:
[1] = qHTS assay to identify small molecule agonists of the peroxisome proliferator-activated receptor delta (PPARd) signaling pathway - cell viability counter screen (AID 743211); note: nearly all actives have a fitted effect of over 55% in size
Outline: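 Viability of GeneBLAzer PPARd UAS-bla HEK293H cells was assessed after 17 h compound incubation at 37C, using CellTiter-Glo reagent added after the reporter read and luminescence recorded 30 min later.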

[2] = target: Peroxisome proliferator-activated receptor delta (Homo sapiens) (UniProt Q03181); assay: qHTS assay to identify small molecule agonists of the peroxisome proliferator-activated receptor delta (PPARd) signaling pathway (AID 743212; calls by dose curve;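 note: HEK293H cells with PPARd UAS beta-lactamase reporter GeneBLAzer system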)
Outline: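 Beta-lactamase reporter read by fluorescence (LiveBLAzer B/G FRET, 2 h, room temperature). Test agents, in DMSO, incubated at 37 C with PPARd-bla HEK293H cells.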

[3] = qHTS assay to identify small molecule antagonists of the peroxisome proliferator-activated receptor delta (PPARd) signaling pathway - cell viability counter screen (AID 743213); note: nearly all actives have a fitted effect of over 50% in size
Outline: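 CellTiter-Glo was added to PPARd-bla HEK293H wells following 17 h compound treatment in the presence of 300 nM L165041. Luminescence was recorded after 30 min at room temperature.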

[4] = target: Peroxisome proliferator-activated receptor delta (Homo sapiens) (UniProt Q03181); assay: qHTS assay to identify small molecule antagonists of the peroxisome proliferator-activated receptor delta (PPARd) signaling pathway (AID 743215; active = well fitted inhibition curve with a large enough effect in the signal ratio in the repeat runs, not every such curve was filed as active; the % refers to the signal ratio;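 note: cells stimulated with agonist L165041 at 300 nM final during compound exposure; series mostly up to about 62 µM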)
Outline: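 Fluorescence from cleaved LiveBLAzer B/G FRET substrate (2 h, room temperature) reports PPARd-driven beta-lactamase in HEK293H UAS-bla cells. Cells had been treated 17 h at 37 C with compound plus 300 nM final L165041.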

[5] = target: Bile acid receptor (Homo sapiens) (UniProt Q96RI1); assay: qHTS assay to identify small molecule antagonists of the farnesoid-X-receptor (FXR) signaling pathway (AID 743217; active = well fitted inhibition curve with a large enough effect in the signal ratio in the repeat runs, not every such curve was filed as active; the % refers to the signal ratio)
Outline: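 FRET fluorescence after 2 h room-temperature LiveBLAzer loading gives the readout. Prior step: FXR-bla HEK 293T cells, seeded and incubated 5 h, received test compounds plus 50 uM final CDCA for 16 h at 37 °C.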

[6] = qHTS assay to identify small molecule agonists of the farnesoid-X-receptor (FXR) signaling pathway - cell viability counter screen (AID 743218); note: nearly all actives have a fitted effect of over 45% in size
Outline: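 Readout: CellTiter-Glo luminescence, 30 min RT, multiplexed after the FXR-bla FRET reading. HEK 293T FXR-UAS-bla cells received compound 5 h post-plating and were incubated 16 h at 37 C.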

[7] = target: Bile acid receptor (Homo sapiens) (UniProt Q96RI1); assay: qHTS assay to identify small molecule agonists of the farnesoid-X-receptor (FXR) signaling pathway (AID 743220; active = well fitted activation curve with a large enough effect in the signal ratio in the repeat runs, not every such curve was filed as active; the % refers to the signal ratio)
Outline: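 FXR-UAS-bla HEK 293T cells carrying a UAS-driven beta-lactamase reporter were plated for 5 h at 37C/5% CO2, then exposed to DMSO-dissolved Tox21 10K compounds for 16 h at 37C. A LiveBLAzer B/G FRET substrate was loaded for 2 h at room temperature before fluorescence reading.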

[8] = qHTS assay to identify small molecule antagonists of the farnesoid-X-receptor (FXR) signaling pathway - cell viability counter screen (AID 743221; active = well fitted cell-killing curve with a large enough effect in the repeat runs, not every such curve was filed as active; note: nearly all actives have a fitted effect of over 50% in size)
Outline: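 Quantitative HTS of the Tox21 10K library run in parallel with the beta-lactamase reporter read. HEK 293T cells carrying a UAS-driven bla reporter got compound and 50 uM CDCA (final) for 16 h; ATP-based luminescence followed.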

[9] = target: Vitamin D3 receptor (Homo sapiens) (UniProt P11473); assay: qHTS assay to identify small molecule agonists of the vitamin D receptor (VDR) signaling pathway (AID 743222; calls by dose curve)
Outline: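 Following 4 h attachment at 37C, VDR-bla cells (2,000 per well) received DMSO-dissolved compounds or controls. After 16 h incubation, LiveBLAzer B/G FRET substrate was added and fluorescence read 2 h later at room temperature.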

[10] = qHTS assay to identify small molecule agonists of the vitamin D receptor (VDR) signaling pathway - cell viability counter screen (AID 743224); note: series mostly up to about 63 µM; nearly all actives have a fitted effect of over 50% in size
Outline: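 In parallel with the bla FRET readout, cytotoxicity toward VDR-bla cells after 16 h compound exposure was assessed by CellTiter-Glo, with luminescence recorded after a 30 min room-temperature incubation.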

[11] = qHTS assay to identify small molecule antagonists of the vitamin D receptor (VDR) signaling pathway - cell viability counter screen (AID 743225); note: nearly all actives have a fitted effect of over 50% in size
Outline: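 Cells (VDR-UAS-bla HEK 293T) are plated, rested 4 h at 37C, dosed with compound and 3 nM final 1-alpha,25-dihydroxy vitamin D3, and incubated 16 h. Viability is taken from CellTiter-Glo luminescence in the reporter wells.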

[12] = qHTS assay to identify small molecule agonists of the NFkB signaling pathway (AID 1159509; active = well fitted curve in the direction sought with a large enough effect in the signal ratio in the repeat runs, not every such curve was filed as active; the % refers to the signal ratio; note: series mostly up to about 61 µM)
Outline: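 Beta-lactamase reporter assay run in quantitative high-throughput format on an NF-kB-responsive ME-180 line, with 5 hr compound treatment and a FRET-based blue/green fluorescence readout.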

[13] = qHTS assay to identify small molecule agonists of the NFkB signaling pathway - cell viability counter screen (AID 1159515; calls by dose curve; note: series mostly up to about 61 µM; nearly all actives have a fitted effect of over 55% in size)
Outline: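 Plate 2,000 NFkB-bla ME-180 cells/well; incubate overnight. Add compounds, 5 hr at 37 C. Add FRET substrate, 1.5 hr RT. Add CellTiter-Glo, 30 min RT; read luminescence.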

[14] = qHTS assay to identify small molecule agonists of the endoplasmic reticulum stress response signaling pathway - cell viability counter screen (AID 1159517; calls by dose curve; note: nearly all actives have a fitted effect of over 50% in size; note: potency is the fitted concentration of half-maximal effect)
Outline: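 Cytotoxicity of test compounds toward ESRE-bla HeLa cells was assessed after 5 hr exposure. The luminescent CellTiter-Glo signal was measured 30 min after reagent addition.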

[15] = qHTS assay to identify small molecule antagonists of the retinoid-related orphan receptor gamma (ROR-gamma) signaling pathway - cell viability counter screen (AID 1159520); note: nearly all actives have a fitted effect of over 50% in size
Outline: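 Tet-on ROR gamma CHO cells (1,000/well) were plated 4 hr, given compounds in DMSO for 2 hr at 37 C, then induced with 1 uM final doxycycline for 16 hr. Viability was read as ATP by CellTiter-Glo luminescence after 30 min.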

[16] = target: Nuclear receptor ROR-gamma (Homo sapiens) (UniProt P51449); assay: qHTS assay to identify small molecule antagonists of the retinoid-related orphan receptor gamma (ROR-gamma) signaling pathway (AID 1159521)
Outline: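 RORγ antagonism is scored from reduced reporter luminescence in Tet-on CHO cells. Induction used 1 uM final doxycycline hyclate for 16 h at 37 C, following a 2 h compound exposure.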

[17] = qHTS assay to identify small molecule agonists of the AP-1 signaling pathway (AID 1159526; calls by dose curve)
[18] = target: Vitamin D3 receptor (Homo sapiens) (UniProt P11473); assay: qHTS assay to identify small molecule antagonists of the vitamin D receptor (VDR) signaling pathway (AID 743223; active = well fitted inhibition curve with a large enough effect in the signal ratio in the repeat runs, not every such curve was filed as active; the % refers to the signal ratio)
Outline: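 Fluorescence from LiveBLAzer B/G FRET substrate, read after 2 h at room temperature, reflects beta-lactamase reporter activity in VDR-bla cells treated 16 h at 37C with compounds and agonist 1alpha,25-dihydroxyvitamin D3 (3 nM final).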

[19] = qHTS assay to identify small molecule agonists of the AP-1 signaling pathway - cell viability counter screen (AID 1159525; calls by dose curve; note: nearly all actives have a fitted effect of over 55% in size)
Outline: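 Each titration point was normalised to DMSO and tetra n-octyl ammonium bromide controls. The read was Cell Titer Glo luminescence after 30 min at RT, following 5 h compound exposure of ME-180 AP-1-bla cells at 37 °C.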

Measured: Potency

Peroxisome proliferator-activated receptor delta (Homo sapiens), sequence (Q03181 whole entry, looked up): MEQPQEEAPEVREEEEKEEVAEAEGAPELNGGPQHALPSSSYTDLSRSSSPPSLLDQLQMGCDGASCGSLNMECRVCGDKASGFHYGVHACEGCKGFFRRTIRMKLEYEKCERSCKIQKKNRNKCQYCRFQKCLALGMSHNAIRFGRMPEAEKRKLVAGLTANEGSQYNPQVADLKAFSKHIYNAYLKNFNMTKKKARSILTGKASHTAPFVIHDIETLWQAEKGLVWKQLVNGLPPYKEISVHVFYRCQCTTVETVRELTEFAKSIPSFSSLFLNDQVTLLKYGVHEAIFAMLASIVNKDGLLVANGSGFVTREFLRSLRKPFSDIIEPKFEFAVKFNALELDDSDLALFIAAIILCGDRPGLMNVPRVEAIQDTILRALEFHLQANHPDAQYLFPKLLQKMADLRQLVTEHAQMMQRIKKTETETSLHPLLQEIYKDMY
Vitamin D3 receptor (Homo sapiens), sequence (P11473 whole entry, looked up): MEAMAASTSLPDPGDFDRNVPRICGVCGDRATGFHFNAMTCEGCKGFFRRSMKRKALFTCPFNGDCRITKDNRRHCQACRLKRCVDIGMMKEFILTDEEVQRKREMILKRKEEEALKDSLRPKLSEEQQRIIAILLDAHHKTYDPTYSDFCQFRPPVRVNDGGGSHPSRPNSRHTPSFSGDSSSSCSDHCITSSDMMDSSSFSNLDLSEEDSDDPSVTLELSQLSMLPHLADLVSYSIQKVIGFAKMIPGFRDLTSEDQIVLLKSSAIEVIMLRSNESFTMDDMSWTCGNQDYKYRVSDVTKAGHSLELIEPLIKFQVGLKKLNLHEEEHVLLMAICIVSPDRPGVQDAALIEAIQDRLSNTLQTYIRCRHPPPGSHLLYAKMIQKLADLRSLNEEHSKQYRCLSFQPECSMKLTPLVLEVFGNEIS
Bile acid receptor (Homo sapiens), sequence (Q96RI1 whole entry, looked up): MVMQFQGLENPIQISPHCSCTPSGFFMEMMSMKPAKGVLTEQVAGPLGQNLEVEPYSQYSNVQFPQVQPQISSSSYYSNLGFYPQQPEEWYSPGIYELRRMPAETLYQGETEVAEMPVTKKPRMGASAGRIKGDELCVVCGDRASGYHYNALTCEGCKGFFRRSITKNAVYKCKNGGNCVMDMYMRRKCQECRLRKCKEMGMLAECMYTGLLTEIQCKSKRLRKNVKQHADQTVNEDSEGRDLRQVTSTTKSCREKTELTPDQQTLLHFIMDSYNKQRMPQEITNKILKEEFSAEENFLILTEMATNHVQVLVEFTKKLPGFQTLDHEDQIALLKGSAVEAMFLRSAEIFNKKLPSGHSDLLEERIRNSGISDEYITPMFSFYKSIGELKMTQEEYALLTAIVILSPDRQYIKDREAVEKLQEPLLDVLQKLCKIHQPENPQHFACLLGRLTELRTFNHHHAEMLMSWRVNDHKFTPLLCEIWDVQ

Cc1ccc(NC(=O)N(C)C)cc1NC(=O)N(C)C
not listed: [18] | [19]
inactive: all other assays above

CCOCCC(=O)OCC
not listed: [1] | [5] | [7] | [10] | [19]
inactive: all other assays above

CC1C(C)(C)C2=C(C(=O)CCC2)C1(C)C (configuration not stated)
not listed: [5] | [7] | [17] | [19]
inactive: all other assays above

NC(=O)c1ccccc1[N+](=O)[O-]
not listed: [1] | [5] | [7] | [9] | [18]
inactive: all other assays above

CC(C)(O)CCc1ccccc1
not listed: [1] | [18]
inactive: all other assays above

CCCCCCCC(=O)OCCCCCC
not listed: [5] | [6] | [8] | [19]
inactive: all other assays above

CCCCC[C@H](O)/C=C/[C@H]1[C@H](O)CC(=O)[C@@H]1C/C=C\CCCC(=O)O
not listed: [2] | [5] | [7] | [15] | [18]
inactive: all other assays above

CCOC(=O)c1ccc(NC(=O)CN2CCCCC2)cc1
not listed: [1] | [5] | [6] | [7]
inactive: all other assays above

COc1ccc2nc(S(=O)Cc3ncc(C)c(OC)c3C)[nH]c2c1 (configuration not stated)
not listed: [1] | [5] | [7]
inactive: all other assays above

Nc1ccc(N=Nc2ccc(N)cc2)cc1
not listed: [1] | [3] | [5] | [7] | [19]
inactive: all other assays above

Cc1ccc2nc(N)[nH]c(=O)c2c1Sc1ccncc1
not listed: [1] | [5] | [6] | [19]
inactive: all other assays above

CC(=O)OCC(C)C
not listed: [2] | [4] | [5] | [7]
inactive: all other assays above

CC/C=C\C/C=C\C/C=C\CCCCCCCC(=O)OCC
not listed: [10] | [11] | [15] | [18]
inactive: all other assays above

CC1CCC(C(C)CS)CC1S (configuration not stated)
active: [14] 19.5 µM
not listed: [5] | [7] | [10] | [15] | [18]
inactive: all other assays above

CCO[Si](C)(CCCOCC1CO1)OCC (configuration not stated)
not listed: [1] | [5] | [7] | [9]
inactive: all other assays above

COC(=O)c1sccc1S(N)(=O)=O
not listed: [19]
inactive: all other assays above

CNc1c2c(nn1C)CCCC2
not listed: [1] | [2] | [4] | [5] | [7] | [9] | [18]
inactive: all other assays above

COc1ccc(N)c([N+](=O)[O-])c1
not listed: [1] | [6]
inactive: all other assays above
